Results filed as inconclusive are left out. Where a call stands in place of a potency, no number is given. Calls of active or inactive are those of the source. The call rests on the fitted dose curve; in most records, active means well fitted inhibition curve with a large enough effect; inconclusive means small, poorly fitted or top-dose-only effect; inactive means flat fitted curve, though single readings scatter.
Experiments:
Test in all cases: qHTS profiling for inhibitors of Plasmodium falciparum proliferation (AID 504749); further: nearly all actives have a fitted effect of over 60% in size
Conditions in all cases: P. falciparum in erythrocytes, SYBR Green DNA, 72 h; series mostly up to 28.7 µM
DFO2036 = tested on: DFO2036
Method in brief: (§1)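 Three-day growth assay of blood-stage parasites in erythrocytes (0.3% parasitemia, 2.5% hematocrit) at 37 C, 5% CO2, quantified by SYBR Green DNA staining after overnight detergent lysis.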

DIV14 = tested on: DIV14
Method in brief: as §1

DIV30 = tested on: DIV30
Method in brief: as §1

Dd2 = tested on: Dd2
Method in brief: as §1

ECU = tested on: ECU
Method in brief: as §1

FAB9 = tested on: FAB9
Method in brief: as §1

GB4 = tested on: GB4
Method in brief: as §1

HB3 = tested on: HB3
Method in brief: as §1

ICS = tested on: ICS
Method in brief: as §1

DIV17 = tested on: DIV17
Method in brief: as §1
Potency means the concentration at half of the fitted maximal effect.

SMILES | Potency (DFO2036) | Potency (DIV14) | Potency (DIV30) | Potency (Dd2) | Potency (ECU) | Potency (FAB9) | Potency (GB4) | Potency (HB3) | Potency (ICS) | Potency (DIV17)
COc1ccc2c(c1)c1c3n2CCN(C)C3=NCC1 | inactive | inactive | inactive | inactive | inactive | inactive | inactive | inactive | inactive | –
Cc1cccc(C)c1NC(=O)CN1CCCCCC1 | inactive | inactive | – | inactive | inactive | inactive | – | inactive | inactive | –
CC(=O)Nc1ncc([N+](=O)[O-])s1 | inactive | inactive | inactive | inactive | inactive | inactive | inactive | inactive | inactive | –
CN(Cc1ccc(C(C)(C)C)cc1)Cc1cccc2ccccc12 | inactive | – | inactive | – | inactive | inactive | inactive | – | – | inactive
O=S(c1cc(Cl)cc(Cl)c1O)c1cc(Cl)cc(Cl)c1O | – | – | – | – | – | 0.0224 µM (active) | – | 0.0032 µM (active) | inactive | –
Cc1cc2c(OCC(CNC(C)(C)C)OC(=O)c3ccccc3)cccc2[nH]1 (stereo not given) | – | – | inactive | 3.98 µM (active) | inactive | inactive | 10.7 µM (active) | – | 8.91 µM (active) | –
CC(C)=CCOc1ccc(/C=C/C(=O)c2ccc(OCC=C(C)C)cc2OCC(=O)O)cc1 | inactive | – | – | inactive | inactive | inactive | – | inactive | – | –
CC(=O)O[C@]1(C(C)=O)CC[C@H]2[C@@H]3C=C(Cl)C4=CC(=O)CC[C@]4(C)[C@H]3CC[C@@]21C | – | – | – | – | – | inactive | – | – | 10 µM (active) | –
CCC(C(=O)OCCOCCN(CC)CC)c1ccccc1 (stereo not given) | inactive | – | inactive | – | inactive | inactive | – | inactive | inactive | –
O=C(NC1CCN(CCc2c[nH]c3ccccc23)CC1)c1ccccc1 | inactive | – | – | – | inactive | inactive | – | inactive | 8.91 µM (active) | –
CN(C)CCOC(c1ccc(Cl)cc1)c1ccccn1 (stereo not given) | inactive | – | – | 4.47 µM (active) | inactive | inactive | – | inactive | – | –
Cc1ncc(CO)c(C=O)c1O | inactive | – | – | inactive | inactive | inactive | – | inactive | inactive | –
CC1CCc2c(N3CCC(O)CC3)c(F)cc3c(=O)c(C(=O)O)cn1c23 (stereo not given) | – | – | inactive | inactive | inactive | inactive | – | inactive | – | inactive
CCN(CC)CCOc1ccccc1C(=O)CCc1ccccc1 | – | 6.75 µM (active) | – | 4.47 µM (active) | inactive | inactive | – | inactive | – | 7.57 µM (active)
CN(C)CCN1C(=O)c2ccccc2N(C)c2ccccc21 | – | – | – | 11.2 µM (active) | inactive | inactive | 9.53 µM (active) | inactive | inactive | –
CNCCCCOc1ccccc1Cc1ccccc1 | – | 3.79 µM (active) | – | 2.51 µM (active) | – | inactive | 1.69 µM (active) | inactive | 11.2 µM (active) | 1.9 µM (active)
CO[C@]12C[C@@H](COC(=O)c3cncc(Br)c3)CN(C)[C@@H]1Cc1cn(C)c3cccc2c13 | – | – | – | – | inactive | inactive | – | inactive | – | –
CCN(CC)CCOc1ccc2c(c1)C(=O)c1cc(OCCN(CC)CC)ccc1-2 | – | 13.5 µM (active) | – | 12.6 µM (active) | 8.91 µM (active) | – | 12 µM (active) | 11.2 µM (active) | – | 9.53 µM (active)
CC(C)(Cc1c[nH]c2ccccc12)NCC(O)COc1ccccc1C#N (stereo not given) | – | 8.49 µM (active) | – | 12.6 µM (active) | – | inactive | 9.53 µM (active) | – | 11.2 µM (active) | 9.53 µM (active)
CN1CCc2cccc3c2[C@H]1Cc1ccc(O)c(O)c1-3 | – | 7.57 µM (active) | – | inactive | – | – | 7.57 µM (active) | 11.2 µM (active) | 2.82 µM (active) | 7.57 µM (active)
NCCNc1cccc2ccccc12 | – | – | inactive | – | inactive | inactive | – | inactive | – | 15.1 µM (active)
CN1CCN(c2c(F)cc3c(=O)c(C(=O)O)cn4c3c2SCC4)CC1 | – | inactive | inactive | 10 µM (active) | – | inactive | inactive | inactive | – | inactive

SMILES | Potency (DFO2036) | Potency (DIV14) | Potency (DIV30) | Potency (Dd2) | Potency (ECU) | Potency (FAB9) | Potency (GB4) | Potency (HB3) | Potency (ICS) | Potency (DIV17)
Oc1c(Cl)cc(Cl)c(Cl)c1Cc1c(O)c(Cl)cc(Cl)c1Cl | – | 10.7 µM (active) | 13.5 µM (active) | 12.6 µM (active) | 12.6 µM (active) | inactive | 15.1 µM (active) | – | 7.08 µM (active) | 12 µM (active)
Cn1c(=O)c2[nH]c(Br)nc2n(C)c1=O | – | inactive | inactive | inactive | inactive | inactive | inactive | inactive | inactive | inactive
CC(C)NCC(O)c1ccc2ccccc2c1 (stereo not given) | – | 6.75 µM (active) | 12 µM (active) | 7.08 µM (active) | 3.98 µM (active) | – | 6.75 µM (active) | 12.6 µM (active) | 2 µM (active) | 6.75 µM (active)
CC(C)[N+](C)(C)CC(O)COc1cccc2ccccc12 (stereo not given) | – | inactive | inactive | – | – | 7.94 µM (active) | – | – | – | –
NC1CCN(c2nc3c(cc2F)c(=O)c(C(=O)O)cn3-c2ccc(F)cc2F)C1 (stereo not given) | – | inactive | inactive | – | – | inactive | – | – | – | inactive
CN(CCCN1c2ccccc2CCc2ccccc21)CC(=O)c1ccc(Cl)cc1 | – | 4.26 µM (active) | – | 7.08 µM (active) | 10 µM (active) | inactive | – | 12.6 µM (active) | 2 µM (active) | 4.78 µM (active)
CCCCCCCCNC(C)C(O)c1ccc(SC(C)C)cc1 (stereo not given) | – | 0.675 µM (active) | 0.675 µM (active) | 0.447 µM (active) | 0.355 µM (active) | 1.41 µM (active) | 0.536 µM (active) | 0.891 µM (active) | 0.0891 µM (active) | 0.757 µM (active)
OC(C#CCN1CCCC1)(c1ccccc1)c1ccccc1 | – | – | – | 8.91 µM (active) | – | inactive | 6.75 µM (active) | inactive | – | 13.5 µM (active)
CCOCCn1c(N2CCCN(C)CC2)nc2ccccc21 | – | 7.57 µM (active) | – | – | inactive | inactive | – | inactive | – | 7.57 µM (active)
O=C(O)CCc1nc2ccccc2[nH]1 | – | – | – | 0.0007 µM (active) | – | – | – | 0.0089 µM (active) | inactive | –
Cc1ccc(-c2ncc(Cl)cc2-c2ccc(S(C)(=O)=O)cc2)cn1 | – | – | – | – | – | inactive | – | – | – | 15.1 µM (active)
Oc1ccc(Cl)cc1Cc1cc(Cl)ccc1O | inactive | – | – | inactive | – | inactive | – | inactive | – | –
COc1ccc(C(=O)c2ccccc2)c(O)c1 | inactive | – | – | – | – | inactive | – | 10 µM (active) | 2.82 µM (active) | –
NC(=O)C1(N2CCCCC2)CCN(CCCC(=O)c2ccc(F)cc2)CC1 | inactive | – | inactive | – | inactive | inactive | – | inactive | inactive | –
COc1ccc(C(=O)c2ccccc2O)c(O)c1 | inactive | – | – | inactive | inactive | inactive | – | inactive | 2.51 µM (active) | –
COC(=O)C(c1ccccc1Cl)N1CCc2sccc2C1 (stereo not given) | – | inactive | inactive | inactive | – | inactive | – | – | – | –
CN1CCC(OC(c2ccccc2)c2ccccc2)CC1 | – | – | – | 3.98 µM (active) | inactive | inactive | – | inactive | – | –
CN1CCN(c2cc3c(cc2F)c(=O)c(C(=O)O)cn3-c2ccc(F)cc2)CC1 | – | inactive | inactive | – | inactive | inactive | – | inactive | – | inactive
CC(C)(C)CC(C)(C)c1ccc(O)c(-n2nc3ccccc3n2)c1 | – | 13.5 µM (active) | inactive | 12.6 µM (active) | – | – | 16.9 µM (active) | 11.2 µM (active) | 5.01 µM (active) | 13.5 µM (active)
CN1CCN(C2=Nc3ccccc3Sc3ccc(Cl)cc32)CC1 | inactive | – | – | – | inactive | inactive | – | inactive | 11.2 µM (active) | –
CC[N+](C)(CC)CCOC(=O)C(O)(c1ccccc1)C1CCCCC1 (stereo not given) | – | inactive | inactive | – | inactive | inactive | – | – | – | –
O=C(CN1CCN(Cc2ccc3c(c2)OCO3)CC1)N1c2ccccc2Sc2ccccc21 | – | 12 µM (active) | – | 11.2 µM (active) | – | inactive | 12 µM (active) | – | 10 µM (active) | –

Source: PubChem BioAssay (NCATS)
